Broadly, the Inhibition is the change of the read-out against control, counted positive when it falls.

Measured potencies and affinities stand elsewhere.

One experiment relates to Candida albicans. As to conditions: Concentration 32 ug.mL-1; ASSAY_TEST Inhibition of Fungal Growth; detection method Absorption (OD530).
`COc1cccc(Oc2nccn3c(=O)n(CC(=O)Nc4cccc(Br)c4)nc23)c1`: the Inhibition came out at 0.25%.
Consider `Cc1ccc(C)c(CN(c2ccc(F)c(F)c2)S(=O)(=O)c2cccn3cnnc23)c1`, for which the Inhibition was 1.83%.
Same read-out and setting: the figure for `Cc1ccccc1CN(c1cccc(F)c1)S(=O)(=O)c1ccc2nncn2c1` is 3.9%; for `CSc1ccc(CNC(=O)Cn2nc3c(N4CCN(c5ccccc5)CC4)nccn3c2=O)cc1` it is 1.95%.
`CC(C)c1ccc(NC(=O)CSc2nc3ccccc3n3cnnc23)cc1`: the Inhibition was determined as 7.46%.
Consider `O=C(CCc1nnc2c3cc(-c4ccc(F)cc4)nn3ccn12)N1CCC(Cc2ccccc2)CC1`, for which the Inhibition was -1.12%.
Consider `Cc1[nH]c2ccccc2c1C(=O)CSc1nnc2c(=O)n(-c3ccccc3)ccn12`, for which the Inhibition is on record as 0.47%.
For the compound `CCOc1ccc(NC(=O)Cn2nc3c(N4CCCC(C)C4)nccn3c2=O)cc1` (stereo not given), the Inhibition amounted to 0.78%.
On the same count and under the same terms, the figure for `CCc1nnc2c(S(=O)(=O)N(Cc3cccc(F)c3)c3ccc(C)c(C)c3)cccn12` is 3.78%; for `COc1ccc(CN(c2ccc(F)cc2)S(=O)(=O)c2ccc3nnc(C)n3c2)cc1F` it is 1.42%.
Still for that read-out and setting: under `Cc1cccc(N(C)C(=O)Cn2nc3cc(C)nc(Nc4ccc(C)c(F)c4)n3c2=O)c1` stands 4.24%; under `Cc1cccc(Oc2nccn3c(=O)n(CC(=O)Nc4cccc(C(F)(F)F)c4)nc23)c1C`, 16%.
Turning to `O=C(CSc1nnc2c3cc(-c4ccccc4)nn3ccn12)NCc1ccc(Cl)cc1`, the Inhibition is on record as 6.05%.
`Cc1c(Cl)cccc1-n1ccn2c(=O)n(Cc3ccc(Cl)cc3)nc2c1=O`: the Inhibition turned out to be 1.02%.
Still for that read-out and setting: under `CCCCOc1ccc(-c2cc3c4nnc(SCC(=O)Nc5ccc(OC)cc5)n4ccn3n2)cc1` stands 3.4%; under `COc1cccc(CN(c2cccc(C)c2)S(=O)(=O)c2ccc3nnc(C)n3c2)c1`, 0.75%.
Turning to `O=C(CSc1nnc2c(=O)n(-c3cccc(F)c3)ccn12)NCCc1ccccc1`, the Inhibition was 5.41%.
As for `CC(C)CCNC(=O)CSc1nnc2c(=O)n(Cc3ccc(F)cc3)ccn12`, the Inhibition was 1.44%.
Take `Cc1ccc(-c2ccc3nnc(CCC(=O)N4CCN(C(=O)c5ccco5)CC4)n3n2)cc1C`: the Inhibition was 2.04%.
Take `O=C(Cn1nc2ccc(-c3ccccc3)nn2c1=O)Nc1ccc(F)cc1`: the Inhibition stood at 0.88%.
The same measure, in the same setting: the figure for `COc1ccccc1NC(=O)Cn1nc2c(SCc3ccc(Cl)cc3)nccn2c1=O` is 1.74%; for `Cc1ccc(Oc2nccn3c(=O)n(CC(=O)Nc4ccc(C)cc4Br)nc23)cc1` it is 0.3%.
Consider `O=c1c2sccc2n2c(=O)n(Cc3cccc(C(F)(F)F)c3)nc2n1Cc1cccs1`, for which the Inhibition is given as 35.9%.
Turning to `COc1ccccc1NC(=O)Cn1nc2c3cc(-c4ccc(C)c(C)c4)nn3ccn2c1=O`, the Inhibition was -1.16%.
With `CC(=O)c1ccc(NC(=O)Cn2nc3ccc(-c4ccccc4)nn3c2=O)cc1`, the Inhibition was 2.61%.

Another experiment deals with Cryptococcus neoformans. To be noted: Concentration 32 ug.mL-1; ASSAY_TEST Inhibition of Fungal Growth; detection method Resazurin; Absorption (OD600-OD570); plate type 384well; NBS; CORNING #3640. (Resazurin is reduced to fluorescent resorufin, in cell work by metabolically active cells.)
As for `COc1ccc(NC(=O)Cn2nc3ccc(SC4CCCCC4)nn3c2=O)cc1OC`, the Inhibition is given as -24.6%.
With `Cc1cccc(NC(=O)CSc2nnc3ccc(C(=O)Nc4cccc(F)c4)cn23)c1`, the Inhibition is given as -17.48%.
For `CCc1cccc(NC(=O)Cn2nc3c(SC4CCCCC4)nccn3c2=O)c1`, the Inhibition is reported as -17.3%.
As to `CC(C)NC(=O)CSc1nnc2c(=O)n(Cc3ccc(F)cc3)ccn12`, the Inhibition was -22.73%.
In the case of `Cc1ccc(Oc2nccn3c(=O)n(CC(=O)Nc4ccccc4C(F)(F)F)nc23)cc1`, the Inhibition is -7.72%.
For the compound `Cc1ccccc1CN(c1ccc(C(C)C)cc1)S(=O)(=O)c1cccn2c(C)nnc12`, the Inhibition is -10.58%.
Turning to `Cc1ccc(CN(c2cccc(F)c2)S(=O)(=O)c2ccc3nnc(C)n3c2)cc1`, the Inhibition is -8.87%.
As to `CCOc1ccc(C(=O)CSc2nnc3c(=O)n(-c4ccc(F)cc4)ccn23)cc1`, the Inhibition is -6.51%.
Consider `COc1cccc(NC(=O)Cn2nc3c4cc(-c5ccc(Cl)cc5)nn4ccn3c2=O)c1`, for which the Inhibition was -4.67%.
Turning to `COc1ccc(Cl)cc1NC(=O)CSc1nc2ccccc2n2c(C(C)C)nnc12`, the Inhibition is on record as -12.46%.
Turning to `O=C(Cn1nc2c(Oc3ccccc3)nccn2c1=O)Nc1ccc2c(c1)OCO2`, the Inhibition is -10%.
In the case of `COc1cccc(CN(c2ccc(F)cc2)S(=O)(=O)c2ccc3nnc(C)n3c2)c1`, the Inhibition was -13.2%.
Turning to `CC(C)c1ccc(N(Cc2cc(F)cc(F)c2)S(=O)(=O)c2cccn3cnnc23)cc1`, the Inhibition is reported as -6.06%.
Regarding `Cc1ccc(Sc2nccn3c(=O)n(CC(=O)Nc4ccc(Br)cc4)nc23)c(C)c1`, the Inhibition is given as -6.8%.
As to `CCCCOc1ccc(-c2cc3c4nnc(SCC(=O)Nc5ccccc5Cl)n4ccn3n2)cc1`, the Inhibition is given as -20.67%.
Consider `COc1cccc(Oc2nccn3c(=O)n(CC(=O)Nc4cccc(Br)c4)nc23)c1`, for which the Inhibition is -8.58%.
As to `Cc1ccc(C)c(CN(c2ccc(F)c(F)c2)S(=O)(=O)c2cccn3cnnc23)c1`, the Inhibition is -7.27%.
As to `Cc1ccccc1CN(c1cccc(F)c1)S(=O)(=O)c1ccc2nncn2c1`, the Inhibition is -4.05%.
Same read-out and setting: under `CSc1ccc(CNC(=O)Cn2nc3c(N4CCN(c5ccccc5)CC4)nccn3c2=O)cc1` stands -6.85%; under `CC(C)c1ccc(NC(=O)CSc2nc3ccccc3n3cnnc23)cc1`, -15.4%.
Consider `O=C(CCc1nnc2c3cc(-c4ccc(F)cc4)nn3ccn12)N1CCC(Cc2ccccc2)CC1`, for which the Inhibition is reported as -13.61%.
Consider `Cc1[nH]c2ccccc2c1C(=O)CSc1nnc2c(=O)n(-c3ccccc3)ccn12`, for which the Inhibition is -10.08%.
Regarding `CCOc1ccc(NC(=O)Cn2nc3c(N4CCCC(C)C4)nccn3c2=O)cc1` (stereo not given), the Inhibition is given as -15.46%.
For the compound `CCc1nnc2c(S(=O)(=O)N(Cc3cccc(F)c3)c3ccc(C)c(C)c3)cccn12`, the Inhibition was -9.15%.
On the same count and under the same terms, under `COc1ccc(CN(c2ccc(F)cc2)S(=O)(=O)c2ccc3nnc(C)n3c2)cc1F` stands -6.58%.
For the compound `Cc1cccc(N(C)C(=O)Cn2nc3cc(C)nc(Nc4ccc(C)c(F)c4)n3c2=O)c1`, the Inhibition was -1.47%.
As for `Cc1cccc(Oc2nccn3c(=O)n(CC(=O)Nc4cccc(C(F)(F)F)c4)nc23)c1C`, the Inhibition is reported as -8.68%.
Consider `O=C(CSc1nnc2c3cc(-c4ccccc4)nn3ccn12)NCc1ccc(Cl)cc1`, for which the Inhibition is -28.72%.
`Cc1c(Cl)cccc1-n1ccn2c(=O)n(Cc3ccc(Cl)cc3)nc2c1=O`: the Inhibition is -15.09%.
Consider `CCCCOc1ccc(-c2cc3c4nnc(SCC(=O)Nc5ccc(OC)cc5)n4ccn3n2)cc1`, for which the Inhibition is listed as -13.28%.
Take `COc1cccc(CN(c2cccc(C)c2)S(=O)(=O)c2ccc3nnc(C)n3c2)c1`: the Inhibition was -14.81%.
`O=C(CSc1nnc2c(=O)n(-c3cccc(F)c3)ccn12)NCCc1ccccc1`: the Inhibition is given as -10.18%.
On the same count and under the same terms, under `CC(C)CCNC(=O)CSc1nnc2c(=O)n(Cc3ccc(F)cc3)ccn12` stands -7.36%.
Turning to `Cc1ccc(-c2ccc3nnc(CCC(=O)N4CCN(C(=O)c5ccco5)CC4)n3n2)cc1C`, the Inhibition is recorded as -14.25%.
For the compound `O=C(Cn1nc2ccc(-c3ccccc3)nn2c1=O)Nc1ccc(F)cc1`, the Inhibition was -10.36%.
In the case of `COc1ccccc1NC(=O)Cn1nc2c(SCc3ccc(Cl)cc3)nccn2c1=O`, the Inhibition was -17.01%.
As to `Cc1ccc(Oc2nccn3c(=O)n(CC(=O)Nc4ccc(C)cc4Br)nc23)cc1`, the Inhibition was -4.1%.
Turning to `O=c1c2sccc2n2c(=O)n(Cc3cccc(C(F)(F)F)c3)nc2n1Cc1cccs1`, the Inhibition is -33.79%.
For the compound `COc1ccccc1NC(=O)Cn1nc2c3cc(-c4ccc(C)c(C)c4)nn3ccn2c1=O`, the Inhibition is on record as -22.56%.
Still for that read-out and setting: the figure for `CC(=O)c1ccc(NC(=O)Cn2nc3ccc(-c4ccccc4)nn3c2=O)cc1` is -13.06%.

Source of the values: ChEMBL document CHEMBL4513146, “CO-ADD screening of Karazin Kharkiv National University (Ukraine) compounds”.
